# Cruzain inh Det – qHTS Assay for Promiscuous and Specific Inhibitors of Cruzain (with detergent). 200,000 compounds, 0.43% hits. AID 1478, 2009. purified cruzain, Z-FR-AMC fluorescence, 0.01% Triton. Potency, µM, inactives show max response, negative = inhibition, actives largely listed as inhibitors;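 note: plate controls were neutral wells for no effect and buffer without enzyme for full effect; nearly all actives have a fitted effect of over 40% in size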
# Target sequence (P25779 123-467 limits assumed): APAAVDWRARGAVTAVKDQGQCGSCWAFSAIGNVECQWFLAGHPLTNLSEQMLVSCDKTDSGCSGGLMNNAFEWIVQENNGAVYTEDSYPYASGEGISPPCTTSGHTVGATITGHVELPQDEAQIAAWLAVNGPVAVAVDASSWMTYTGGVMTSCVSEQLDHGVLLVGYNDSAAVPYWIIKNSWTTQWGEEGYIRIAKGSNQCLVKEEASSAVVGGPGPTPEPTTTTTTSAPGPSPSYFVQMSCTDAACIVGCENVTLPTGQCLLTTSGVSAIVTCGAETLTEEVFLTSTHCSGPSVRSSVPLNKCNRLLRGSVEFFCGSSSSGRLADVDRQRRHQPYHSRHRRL
#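 Detergent-containing run (0.01% Triton X-100) in acetate buffer pH 5.5 with 5 mM DTT: enzyme at 1.5 nM final, 15 min compound preincubation at room temperature, then 2 uM Z-FR-AMC substrate. Activity taken as 60 s fluorescence increase at 360/450 nm.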
# Cruzain noTriton – qHTS Assay for Promiscuous and Specific Inhibitors of Cruzain (without detergent) | Cruzipain (Trypanosoma cruzi), P25779 | purified cruzain, Z-FR-AMC fluorescence, no detergent | Potency, µM, for inactives: max response, negative = inhibition, hits mostly inhibitors | 200,000 compounds, 2.3% hits | AID 1476, 2009;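 note: plate controls were enzyme without inhibitor for no effect and buffer without enzyme for full effect; nearly all actives have a fitted effect of over 40% in size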
#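 Detergent-free condition (0.00005% Triton X-100) in acetate buffer pH 5.5 with DTT. 1.5 nM enzyme and compound were pre-mixed 15 min, then 2 uM Z-FR-AMC substrate added; reaction progress from fluorescence change between first and third reads (60 s).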
# The depositor's hits bear a star; ? = inconclusive; ! = a repeat was not active. Hits are enriched below; roughly 2.5% of the tested compounds scored in any of these assays. Calls come from the whole dose curve; as a rule, active = well fitted curve in the direction sought with a large enough effect; inconclusive = small, poorly fitted or top-dose-only effect, or another doubt; inactive = no such curve, though single readings can be large; an effect the other way counts as inactive or inconclusive. Potency is the fitted concentration of half-maximal effect.
SMILES,Cruzain inh Det,Cruzain noTriton
C#CCn1cc(/C=N/Nc2nc3ccccc3[nH]2)c2ccccc21,-22%,32µM*
NC(=O)CSc1nnc(-c2cc3ccccc3o2)n1Cc1ccccc1,-2%,?
CCOc1ccc(NC(=O)c2cnn3c2NC(c2cccc(OC)c2)=CC3c2ccccc2)cc1 (stereo unspecified),-10%,0%
CC1(c2ccc(Cl)cc2)CC(C)(C)N(C(=O)c2ccccc2)c2ccccc21 (stereo unspecified),-3%,?
CCC(/C=N/Nc1ccc(S(=O)(=O)N2CCCC2)cc1[N+](=O)[O-])CC,-1%,20µM*
COC(=O)c1ccc(NC(=O)COc2ccc(C3C(C#N)=C(N)Oc4c3ccc3ccccc43)cc2OC)cc1 (stereo unspecified),2%,7.9µM*
Cc1cc(C)cc(OC(=O)c2snnc2C)c1,-7%,-12%
C=Cc1c(C)/c2[n-]/c1=C\c1[n-]c(c(CC)c1C)/C=c1\[n-]c3c(c1C)C(=O)C(C(=O)[O-])C=3c1[n-]c(c(C)c1CCC(=O)[O-])\C=2.[Cu].[Na+].[Na+] (stereo unspecified),?,14%
N#C/C(=C\c1ccc(-c2ccc(Br)cc2)o1)C(=O)Nc1ccccc1O,0%,15%
COc1ccc(/C=C2\CCCC3C2=NN(C(=O)COC(=O)CNC(=O)c2ccccc2)C3c2ccc(OC)cc2)cc1 (stereo unspecified),-26%,16µM*
COc1ccc(C)cc1NC(=O)CSc1nnc(-c2ccc(C)cc2)o1,-4%,-4%
C=C1C[C@@]23C[C@@]1(O)CC[C@@H]2[C@]12C=C[C@@H](O)[C@](C)(C(=O)O1)[C@@H]2[C@@H]3C(=O)O,1%,-6%
O=C(Nc1ccc(N2CCCC2)cc1)c1ccc([N+](=O)[O-])cc1Cl,0%,10µM*
CCOC(=O)c1ccc(N2C(=O)c3[nH]nc(-c4ccc(OC)cc4)c3C2c2ccc(C)cc2)cc1 (stereo unspecified),-2%,25µM*
COc1ccccc1CNC(=O)CCCCn1c(=O)c2ccccc2n(CC(=O)Nc2c(C)cc(C)cc2C)c1=O,-1%,-3%
COC(=O)c1c(NC(=O)COC(=O)CCS(=O)(=O)c2ccc(C)cc2)sc(C)c1C,-7%,9%
CC(/C=C1\N=C(SCc2ccccc2Cl)SC1=O)=C\c1ccccc1,-5%,25µM*
CC(=O)c1cc2c(cc1N/C(=N/S(=O)(=O)c1ccc(F)cc1)c1ccccc1)OCO2,1%,-4%
O=C(O)CNC(=O)/C(=C/c1ccco1)NC(=O)/C=C/c1ccccc1,-6%,2%
O=C(COC(=O)c1ccc(O)cc1)Nc1ccc(Cl)cc1C(=O)c1ccccc1,-11%,-12%
CCC1=C(C[C@H]2NCCc3ccccc32)C[C@@H]2c3cc(OC)c(OC)cc3CCN2C1,0%,6%
COc1cccc(NC(=O)C(Sc2nnc(Nc3ccccc3C)s2)c2ccccc2)c1 (stereo unspecified),-2%,?
CNC(=O)Oc1ccc2c(c1)C1(C)CCN(C)C1N2C (stereo unspecified),1%,0%
O=C(CSc1nc2c([nH]c3ccccc32)c(=O)n1-c1ccc(F)cc1)NCc1ccc(F)cc1,-1%,8%
Cc1ccc(S(=O)(=O)N/N=C/c2ccc(OCC(=O)Nc3ccccc3Cl)cc2)cc1,0%,25µM*
SMILES,Cruzain inh Det,Cruzain noTriton
COC(=O)c1cc(-c2ccccc2)sc1NC(=O)CN1C(=O)c2ccccc2C1=O,-3%,25µM*
CC(C)OC(=O)c1c(NC(=O)c2cnn3c2NC(c2ccccc2)CC3C(F)(F)F)sc2c1CCCC2 (stereo unspecified),3%,?
CCOC(=O)c1c(C)[nH]c(C(=O)CSc2ccc(Cl)cc2)c1C,4%,?
Cc1ccccc1NC(C)C(=O)N/N=C/c1ccccc1OCc1cccc(Br)c1 (stereo unspecified),0%,32µM*
CC(C)n1nc(C(=O)Nc2nc3ccc(S(C)(=O)=O)cc3s2)c2ccccc2c1=O,3%,14%
COc1ccc2cc3cc(C(=O)NCc4ccccn4)oc3nc2c1,32µM*,?
CC(=O)c1cccc(NC(=O)c2ccc3c(c2)c(C)c(C)n3Cc2ccc(Cl)cc2)c1,3%,6.3µM*
CNCCCCCCCCSc1nc(C(C)C)ccc1C(=O)c1cccs1,-3%,21%
CO[C@@H]1/C=C\O[C@]2(C)Oc3c(C)c(O)c4c(O)c(cc(O)c4c3C2=O)NC(=O)/C(C)=C\C=C/[C@H](C)[C@@H](O)[C@H](C)[C@H](O)C(C)[C@H](OC(C)=O)[C@@H]1C (stereo partly specified),-1%,?
Cc1cc(C(=O)OCC(=O)Nc2ccc(F)cc2[N+](=O)[O-])c2ccccc2n1,-2%,20µM*
COc1ccc(-c2ccc(-c3cc(=O)oc4cc(C)cc(C)c34)cc2)cc1,0%,?
COc1cc(Nc2nc(SCc3ccc(Cl)cc3)nc3ccccc23)cc(OC)c1,4%,?
O=C(CN1CCCC1)N/N=C/c1ccc(-c2cccc(Cl)c2)o1,-12%,-10%
C[C@@]12Cc3cnc(-c4ccccc4)nc3C[C@@H]1CC[C@@H]1[C@H]3CC[C@@](C)(O)[C@]3(C)CC[C@@H]12,-3%,-2%
CCOC(=O)c1c(NC(=S)Nc2cc([N+](=O)[O-])ccc2OC)sc2c1CCCCC2,-6%,13µM*
COC(=O)c1c(NC(=O)COC(=O)CNC(=O)C2CCCCC2)sc(C)c1C,4µM*,10µM*
Cc1ccccc1NC(=O)COC(=O)/C=C/c1cn(-c2ccccc2)nc1-c1cccnc1,-5%,25µM*
N#Cc1c(-c2cccs2)cc(-c2cccnc2)nc1N,-11%,-11%
Cc1ccc(C(=O)N/C(=C/c2ccco2)C(=O)OCN2C(=O)c3ccccc3C2=O)cc1,0.35µM*,0.4µM*
CCc1ccc2occ(CC(=O)Nc3c(C(=O)Nc4ccc(C)cc4)oc4ccccc34)c2c1,0%,-13%
CCOc1ccc(NC(=O)c2ccc3[nH]c(C)c(C)c3c2)cc1,-8%,-19%
Cc1ccc(-c2cn3c(n2)sc2cc(C(=O)NCCC4=CCCCC4)ccc23)c(C)c1,0%,?
COc1ccccc1NC(=O)c1sc2nc(-c3cc4cc(Cl)ccc4oc3=O)[nH]c(=O)c2c1C,-2%,-3%
CCNC(C)(C)[C@@H](SS)c1ccc(Br)cc1,2%,-12%
CC(C)NC(=O)c1sc2ncccc2c1-n1cccc1,1%,-11%
SMILES,Cruzain inh Det,Cruzain noTriton
CC1(c2cc([N+](=O)[O-])cc([N+](=O)[O-])c2)CC(C)(C)N(C(=O)c2ccccc2)c2ccccc21 (stereo unspecified),5%,10µM*
Clc1ccc(Cl)c(Nc2ccnc(SCc3ccccc3)n2)c1,-6%,-12%
N#C/C(=C\c1ccc(-c2ccccc2)cc1)c1nc(-c2ccco2)cs1,-7%,?
COc1ccc(CNc2nc(-c3ccco3)nn2C(=O)CC(C)C)cc1,-12%,18%
O=C(Nc1cc(Cl)cc(Cl)c1)c1ccc(F)c(S(=O)(=O)N2CCc3ccccc32)c1,1%,16µM*
CN1CCN(c2ncc3ncc(=O)n(C[C@H]4CCCO4)c3n2)CC1,?,20µM*
Cc1cccc(N2CCN(C(=O)C3CCN(S(=O)(=O)c4c(C)noc4/C=C/c4ccccc4F)CC3)CC2C)c1 (stereo unspecified),-7%,-16%
O=C(Nc1ccc(N2CCCC2)cc1)c1cccc(F)c1,-14%,?
COc1ccc(CNC(=O)C(C)n2nc(C)c3sc4ccccc4c3c2=O)cc1OC (stereo unspecified),-3%,-2%
COc1cccc(NC(=O)CSc2ncnc3c2oc2ccccc23)c1,-4%,22%
CCn1c(CNC(=O)Cc2ccc(OC)cc2)nnc1SCC(=O)Nc1nccs1,5%,-7%

# Compound activity deposited in PubChem by National Center for Advancing Translational Sciences (NCATS).
